Test results reported in PubChem BioAssay (NCI).
Compounds without any hit were thinned out: in the full panel of roughly 79,000, 15% have a hit. Calls of active or inactive are those of the source. Cut-off read from the data, not from the text of the source: active = growth inhibition above about 70%; inactive = the rest.

Legend:
[1] = NCI Yeast Anticancer Drug Screen. Data for the rad52 strain (AID 147);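 note: 0% = growth of vehicle-treated control cultures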; conditions: S. cerevisiae rad52 mutant growth inhibition, stronger effect = higher value
In short: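 Compounds are applied to a genetically defined yeast strain lacking normal DNA damage repair, and inhibition of growth is expressed relative to cultures given vehicle only.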

[2] = NCI Yeast Anticancer Drug Screen. Data for the wt1 strain (AID 149);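 note: 0% = growth of vehicle-treated wt1 cultures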; conditions: S. cerevisiae wt1 strain (SPY 50644) growth inhibition, stronger effect = higher value
In short: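 Readout: yeast growth inhibition, normalised to vehicle controls, in the wt1 strain exposed to test compounds.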

[3] = NCI Yeast Anticancer Drug Screen. Data for the rad50EPP+ strain (AID 151);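 note: 0% = growth of vehicle-treated control cultures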; conditions: S. cerevisiae rad50 mutant strain, stronger effect = higher value
In short: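 Compounds were applied to the rad50EPP+ yeast strain, which bears a defined DNA repair alteration, and growth inhibition was determined relative to vehicle-treated cultures.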

[4] = NCI Yeast Anticancer Drug Screen. Data for the mgt1 strain (AID 153); conditions: S. cerevisiae mgt1 mutant growth inhibition, stronger effect = higher value
In short: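 Strain: mgt1 yeast, one of a set carrying defined DNA damage repair or cell cycle control alterations. Compound-treated growth compared with vehicle.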

[5] = NCI Yeast Anticancer Drug Screen. Data for the rad50 strain (AID 155);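 note: 0% = growth of vehicle-only cultures of the same strain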; conditions: S. cerevisiae rad50 strain growth inhibition, stronger effect = higher value
In short: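 Compounds were tested on a yeast strain with an engineered DNA damage repair alteration; the reported value is growth inhibition normalised to vehicle treatment.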

[6] = NCI Yeast Anticancer Drug Screen. Data for the mec2-1 strain (AID 157); conditions: S. cerevisiae mec2-1 strain, stronger effect = higher value
In short: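 Strain: mec2-1 (DNA repair/cell cycle alteration). Compound exposure, then growth measured; inhibition expressed relative to vehicle.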

[7] = NCI Yeast Anticancer Drug Screen. Data for the rad14 strain (AID 159);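 note: 0% = growth of vehicle-treated control cultures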; conditions: S. cerevisiae rad14 strain growth inhibition, stronger effect = higher value
In short: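 Compound-treated yeast with a defined DNA-repair lesion; growth inhibition normalised to vehicle-treated cultures.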

[8] = NCI Yeast Anticancer Drug Screen. Data for the sgs1 mgt1 strain (AID 161);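 note: 0% = growth of cultures given vehicle only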; conditions: S. cerevisiae sgs1 mgt1 strain, stronger effect = higher value
In short: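 Mutant yeast exposed to compound; growth scored against vehicle-only wells.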

[9] = NCI Yeast Anticancer Drug Screen. Data for the CLN2oe strain (AID 163);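 note: 0% = growth of vehicle-only control cultures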; conditions: S. cerevisiae CLN2oe strain, stronger effect = higher value
In short: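 Growth of a genetically modified yeast strain is measured after compound exposure and compared with cultures given vehicle alone.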

[10] = NCI Yeast Anticancer Drug Screen. Data for the cln2 rad14 strain (AID 165);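 note: 0% = growth equal to vehicle treated cultures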; conditions: S. cerevisiae cln2 rad14 strain, stronger effect = higher value
In short: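 Compounds are applied to the cln2 rad14 yeast strain, and growth is then compared with that of vehicle-treated cultures to give inhibition.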

[11] = NCI Yeast Anticancer Drug Screen. Data for the bub3 strain (AID 167); conditions: S. cerevisiae bub3 mutant strain, stronger effect = higher value
In short: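 Growth of a checkpoint-deficient yeast mutant is measured after compound exposure. Values represent inhibition relative to vehicle.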

[12] = NCI Yeast Anticancer Drug Screen. Data for the wt2 strain (AID 169);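 note: 0% = growth of vehicle-treated yeast cultures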; conditions: S. cerevisiae wt2 strain growth inhibition, stronger effect = higher value
In short: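 This strain belongs to a panel of yeast strains with defined genetic alterations in DNA damage repair or cell cycle control. Compounds are applied, and growth inhibition is measured against vehicle-treated cultures.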

[13] = NCI Yeast Anticancer Drug Screen. Data for the sgs1 strain (AID 173);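 note: 0% = growth of vehicle-only control cultures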; conditions: S. cerevisiae sgs1 mutant, stronger effect = higher value
In short: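 Growth of a yeast strain bearing a defined genetic alteration is measured after compound treatment. Inhibition is expressed relative to vehicle-only controls.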

[14] = NCI Yeast Anticancer Drug Screen. Data for the mlh1 rad18 strain (AID 175); conditions: S. cerevisiae mlh1 rad18 strain growth inhibition, stronger effect = higher value
In short: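 Read-out is yeast growth inhibition, calculated against vehicle-only controls. The compound was applied to a strain engineered with DNA damage repair alterations.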

[15] = NCI Yeast Anticancer Drug Screen. Data for the rad18 strain (AID 177); conditions: S. cerevisiae rad18 mutant growth inhibition, stronger effect = higher value
In short: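 Growth of the mutant yeast strain after compound exposure, normalised to vehicle-only cultures.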

[16] = NCI Yeast Anticancer Drug Screen. Data for the mlh1 strain (AID 171);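 note: 0% = growth of vehicle-treated control cultures of the same strain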; conditions: S. cerevisiae mlh1 strain growth inhibition, stronger effect = higher value
In short: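 Growth of the mutant yeast strain after compound exposure, expressed as inhibition relative to vehicle-only controls.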

[17] = at 5.0 µM (retest, dose inferred, filed as 0.5)
[18] = at 50.0 µM (retest, dose inferred, filed as 5.0)

Measured: growth inhibition

Clc1c(Cl)c(Cl)c2c(nnn2C2CCCO2)c1Cl (stereo unspecified)
inactive: [1]; at 1.2 µM 10% | [1]; at 3.7 µM 19% | [1]; at 11.0 µM 24% | [1]; at 33.0 µM 33% | [1]; at 100.0 µM 58% | [2]; at 1.2 µM 0% | [2]; at 3.7 µM -1% | [2]; at 11.0 µM -5% | [2]; at 33.0 µM 11% | [2]; at 100.0 µM 46% | [3]; at 1.2 µM -32% | [3]; at 3.7 µM -10% | [3]; at 11.0 µM -9% | [3]; at 33.0 µM -4% | [3]; at 100.0 µM 35% | [4]; at 1.2 µM -24% | [4]; at 3.7 µM -9% | [4]; at 11.0 µM -5% | [4]; at 33.0 µM -1% | [5]; at 1.2 µM 5% | [5]; at 3.7 µM -1% | [5]; [17] 4% | [5]; at 11.0 µM 6% | [5]; at 33.0 µM 14% | [5]; [18] 38% | [5]; at 100.0 µM 48% | [6]; at 1.2 µM 2% | [6]; at 3.7 µM -1% | [6]; [17] 12% | [6]; at 11.0 µM 10% | [6]; at 33.0 µM 8% | [6]; [18] 48% | [7]; at 1.2 µM -11% | [7]; at 3.7 µM -8% | [7]; at 11.0 µM -1% | [7]; at 33.0 µM 12% | [8]; [17] -1% | [9]; at 1.2 µM -11% | [9]; at 3.7 µM 1% | [9]; at 11.0 µM 0% | [9]; at 33.0 µM 9% | [9]; at 100.0 µM 33% | [10]; [17] 8% | [10]; [18] 62% | [11]; at 1.2 µM -7% | [11]; at 3.7 µM -8% | [11]; [17] 18% | [11]; at 11.0 µM -22% | [11]; at 33.0 µM 11% | [11]; [18] 60% | [11]; at 100.0 µM 50% | [12]; at 1.2 µM -14% | [12]; at 3.7 µM -2% | [12]; at 11.0 µM 6% | [12]; at 33.0 µM 60% | [13]; at 1.2 µM -30% | [13]; at 3.7 µM -13% | [13]; at 11.0 µM -1% | [13]; at 33.0 µM 12% | [14]; [17] 7% | [14]; [18] 45% | [15]; at 1.2 µM -15% | [15]; at 3.7 µM -4% | [15]; at 11.0 µM 2% | [15]; at 33.0 µM 14% | [15]; at 100.0 µM 54%
active: [4]; at 100.0 µM 75% | [5]; at 50.0 µM 78.3% | [6]; at 50.0 µM 85.2% | [6]; at 100.0 µM 76% | [7]; at 100.0 µM 75% | [8]; [18] 80% | [8]; at 50.0 µM 78% | [10]; at 50.0 µM 74.8% | [11]; at 50.0 µM 83.2% | [12]; at 100.0 µM 97% | [13]; at 100.0 µM 83% | [14]; at 50.0 µM 83.8%

CC[C@@]1(OC(=O)CN(C)C)C(=O)OCc2c1cc1n(c2=O)Cc2cc3c(N)cccc3nc2-1
active: [1]; at 3.7 µM 75% | [1]; at 11.0 µM 88% | [1]; at 33.0 µM 93% | [1]; at 100.0 µM 95% | [3]; at 33.0 µM 77% | [3]; at 100.0 µM 87% | [5]; at 3.7 µM 82% | [5]; [17] 90% | [5]; at 11.0 µM 91% | [5]; at 33.0 µM 94% | [5]; [18] 90% | [5]; at 100.0 µM 95% | [6]; at 33.0 µM 88% | [6]; at 100.0 µM 96% | [9]; at 100.0 µM 80% | [14]; at 50.0 µM 73.5%
inactive: [1]; at 1.2 µM 53% | [2]; at 1.2 µM 0% | [2]; at 3.7 µM -2% | [2]; at 11.0 µM -1% | [2]; at 33.0 µM 6% | [2]; at 100.0 µM 25% | [3]; at 1.2 µM 7% | [3]; at 3.7 µM 22% | [3]; at 11.0 µM 55% | [4]; at 1.2 µM -2% | [4]; at 3.7 µM 0% | [4]; at 11.0 µM 2% | [4]; at 33.0 µM 20% | [4]; at 100.0 µM 39% | [5]; at 1.2 µM 68% | [5]; at 50.0 µM -17.9% | [6]; at 1.2 µM 0% | [6]; at 3.7 µM 8% | [6]; [17] 22% | [6]; at 11.0 µM 46% | [6]; [18] 22% | [6]; at 50.0 µM 58.4% | [7]; at 1.2 µM 2% | [7]; at 3.7 µM 0% | [7]; at 11.0 µM 4% | [7]; at 33.0 µM 19% | [7]; at 100.0 µM 51% | [8]; [17] 14% | [8]; [18] 14% | [8]; at 50.0 µM 6.05% | [9]; at 1.2 µM -8% | [9]; at 3.7 µM 1% | [9]; at 11.0 µM 8% | [9]; at 33.0 µM 43% | [10]; [17] 17% | [10]; [18] 17% | [10]; at 50.0 µM 31.1% | [11]; at 1.2 µM -14% | [11]; at 3.7 µM -20% | [11]; [17] 6% | [11]; at 11.0 µM -3% | [11]; at 33.0 µM 20% | [11]; [18] 6% | [11]; at 50.0 µM 0.7% | [11]; at 100.0 µM 59% | [12]; at 1.2 µM -2% | [12]; at 3.7 µM 1% | [12]; at 11.0 µM 3% | [12]; at 33.0 µM 13% | [12]; at 100.0 µM 32% | [16]; at 1.2 µM -1% | [16]; at 3.7 µM -2% | [16]; at 11.0 µM 1% | [16]; at 33.0 µM 28% | [16]; at 100.0 µM 55% | [13]; at 1.2 µM 0% | [13]; at 3.7 µM 4% | [13]; at 11.0 µM 17% | [13]; at 33.0 µM 40% | [13]; at 100.0 µM 64% | [14]; [17] 27% | [14]; [18] 27% | [15]; at 1.2 µM -18% | [15]; at 3.7 µM -5% | [15]; at 11.0 µM 5% | [15]; at 33.0 µM 19% | [15]; at 100.0 µM 51%
